Results on 35 molecules are retold here after PubChem BioAssay (NCI).

The structures appear in SMILES notation. Compounds without any hit were thinned out: in the full panel of roughly 83,000, 20% have a hit.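 Growth was measured after 48 h exposure to one concentration of compound in 96-well plates. Values under 10 count as active.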 Values without a mark were called inactive. The source made the active and inactive calls.

One experiment concerns NCI-H522 lung. Nature of the experiment: NCI-60 one-dose screen, 48 h (100 = growth as untreated, 0 = no growth, -100 = all killed). As to conditions: 10 µM unless noted.
As for `O=C1C=CC2(NN=C(c3ccccc3)N2c2cccc(Cl)c2)C(Cl)=C1` (stereo not given), the growth was 36.6%. Regarding `Cc1ccc(N=C2CSc3nnc(-c4csc5c4CCCC5)n3N2)cc1`, the growth was 29%. Turning to `Cc1cc(-c2cc(OC(=O)c3ccccc3)ccc2Cl)cc2nnc(Nc3ccc(OCCN4CCCC4)cc3)nc12`, the growth is 49.2%.

As for `Cc1cc(O)cc(-c2c(-c3ccnc(-c4cccnc4)c3)cnn2C)c1`, the growth was 46.9%.

For a further experiment, the system named is A549/ATCC NSCLC. The experiment is described as above. The settings on record: 10 µM unless noted.
As to `CCOc1cc2ncc(C#N)c(Nc3ccc(F)c(Cl)c3)c2cc1NC(=O)/C=C/CN(C)C`, the growth is -30.6% (active).

As for `CCN(CC)CCNC(=O)c1c(C)[nH]c(/C=C2\C(=O)Nc3ccc(F)cc32)c1C`, the growth is 0.0489% (active). Regarding `COc1ccc2c(CCC(c3ccccc3)c3ccccc3)c3[n+](cc2c1OC)CCc1cc2c(cc1-3)OCO2`, the growth was 15.7%. With `C[C@@H](Oc1cc(-n2cnc3ccc(CN4CCN(C)CC4)cc32)sc1C(N)=O)c1ccccc1C(F)(F)F`, the growth was 0.209% (active). With `CC(C)=CCc1cc2c(cc1O)C1=C(C(=O)C3=C(NCCS3(=O)=O)C1=O)C(C=C(C)C)O2` (stereo not given), the growth was 65.8%. Still for that read-out and setting: the figure for `CC(N)C(Cc1ccc(Cl)cc1)c1ccc(Cl)cc1` (stereo not given) is 42.1%; for `Clc1nc(Cl)c2ncn(CC#CCn3cnc4c(Cl)nc(Cl)nc43)c2n1` it is 8.8% (active); for `Cc1nc(NC(=O)N2CCC[C@H]2C(N)=O)sc1-c1ccnc(C(C)(C)C(F)(F)F)c1` it is 21%. For `COc1ccc2c(CCCc3ccc(Cl)cc3Cl)c3[n+](cc2c1OC)CCc1cc2c(cc1-3)OCO2`, the growth was 11.9%. On the same count and under the same terms, for `Cc1c(Cn2c(C)nc3c(C(=O)O)cc(N4CCOCC4)cc32)cccc1C(F)(F)F` the value was 89.7%; for `COc1cc2nccc(Oc3ccc(NC(=O)C4(C(=O)Nc5ccc(F)cc5)CC4)cc3)c2cc1OC`, 2.35% (active); for `C=CCCCC(=O)CCC(=O)OCC1O[C@@H](O[C@@H]2C(O)[C@@H](OC(C)=O)C(C)O[C@H]2O[C@H](CC=C)CCCCC)C(O)[C@@H](OC(=O)/C(C)=C/C)[C@@H]1OC(=O)/C=C/c1ccccc1` (stereo not given in full), 24.6%.

For `O=c1[nH]ccc2c(S(=O)(=O)N3CCCNCC3)cccc12`, the growth was 81.3%. Turning to `CC1(C=O)NC(=O)NC1=O` (stereo not given), the growth is 55.7%. Regarding `Cc1ccc(NC(=O)c2ccc(CN3CC[C@H](N(C)C)C3)c(C(F)(F)F)c2)cc1Nc1nccc(-c2cncnc2)n1`, the growth is 1.73% (active). With `O=C(Nc1cccc(Cl)c1)Nc1ncc(CCNc2ncnc3ccsc23)s1`, the growth was 14.9%. On to `Cn1ccnc1C(=O)/C=C/c1ccc(CC(=O)Nc2ccc(Br)cc2)cc1`, for which the growth was 3.64% (active). The same measure, in the same setting: for `COc1cccc2cc(-c3nc(C4CCC(C(=O)O)CC4)n4ncnc(N)c34)[nH]c12` (stereo not given) the value was 5.25% (active); for `CNc1ncc2cc(-c3cc(NC(=O)NCCC(C)(C)C)c(F)cc3C)c(C)nc2n1`, 12.2%. Take `Cc1cc(C(=O)Nc2cc(Oc3ccc4nc(NC(=O)C5CC5)cn4n3)ccc2C)n(C)n1`: the growth was 11%.

With `CCc1ccc(C2=C(O)C(=O)C(c3ccc(CC)cc3)=C(O)C2=O)cc1`, the growth is -58.3% (active). For the molecule `CNC(=O)c1cccc2cc(Oc3ccnc4cc(OCC5(N)CC5)c(OC)cc34)ccc12`, the growth was 57.4%. With `CCCCN1CCCC[C@@H]1C(=O)N[C@H](C(=O)N(C)[C@H](CCc1nc(C(=O)N[C@@H](Cc2ccccc2)C[C@H](C)C(=O)OC)cs1)C(C)C)C(C)C`, the growth was 81.8%. As to `COc1cnc2c(c1)C(=O)c1c-2n(CCCN2CCC(N)CC2)c(=O)c2cc([N+](=O)[O-])ccc12`, the growth was 23%. Same read-out and setting: the figure for `C=CC(=O)Nc1cc2c(Nc3ccc(F)c(Cl)c3)ncnc2cc1OCCCN1CCOCC1` is 22.9%. Take `NC(=O)c1c(OCc2c(F)cc(Br)cc2F)nsc1NC(=O)NCCCCN1CCCC1`: the growth was -15.6% (active). The same measure, in the same setting: for `CCc1nc2ccc(Cc3ccc(C(=O)NO)cc3)cc2c(=O)n1CCc1ccccc1` the value was -41.7% (active). As for `Cc1cc(N(CCNc2ccnc3cc(Cl)ccc23)Cc2ccc3c(c2)OCO3)nc(N2CCN(C)CC2)n1`, the growth was 26%. Consider `Cc1ccc2oc(=O)cc(-c3cc(-c4cc5ccccc5oc4=O)nc(N)c3C#N)c2c1`, for which the growth was 54.8%.

On to `Cc1[nH]c(/C=C2\C(=O)Nc3ccc(F)cc32)c(C)c1C(=O)NC[C@H](O)CN1CCOCC1`, for which the growth is 27.4%. On the same count and under the same terms, the figure for `O=C(Nc1cn[nH]c1-c1nc2ccc(CN3CCOCC3)cc2[nH]1)NC1CC1` is 48.6%.
